The panel holds about 79,000 compounds, 15% with a hit somewhere; the sample as a whole holds those more often. No stated cut-off is given here; in the data, active means growth inhibition above about 70%; inactive means the rest.
Key:
[1] = NCI Yeast Anticancer Drug Screen. Data for the rad50 strain (AID 155);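 further: 0% = growth of vehicle-only cultures of the same strain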; settings: S. cerevisiae rad50 strain growth inhibition, hits give high values; at 50.0 µM unless noted
Outline: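 Vehicle-treated cultures provide the reference for the growth inhibition reported for compound-exposed, repair-deficient yeast.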

[2] = NCI Yeast Anticancer Drug Screen. Data for the mec2-1 strain (AID 157); settings: S. cerevisiae mec2-1 strain, hits give high values; at 50.0 µM unless noted
Outline: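 Cells of the genetically defined mec2-1 yeast strain are incubated with test compound. Inhibition of growth is calculated against vehicle-treated controls.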

[3] = NCI Yeast Anticancer Drug Screen. Data for the sgs1 mgt1 strain (AID 161);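 further: 0% = growth of cultures given vehicle only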; settings: S. cerevisiae sgs1 mgt1 strain, hits give high values; at 50.0 µM unless noted
Outline: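 Inhibition of yeast growth, normalised to vehicle-treated controls, is reported for a strain bearing genetic alterations in DNA damage repair.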

[4] = NCI Yeast Anticancer Drug Screen. Data for the cln2 rad14 strain (AID 165);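 further: 0% = growth equal to vehicle treated cultures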; settings: S. cerevisiae cln2 rad14 strain, hits give high values; at 50.0 µM unless noted
Outline: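 The screen exposed genetically defined yeast (cln2 rad14) to test compounds and scored growth inhibition relative to vehicle-treated controls.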

[5] = NCI Yeast Anticancer Drug Screen. Data for the bub3 strain (AID 167); settings: S. cerevisiae bub3 mutant strain, hits give high values; at 50.0 µM unless noted
Outline: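 Mutant yeast screening strain plus compound; vehicle-treated cultures serve as the 0% inhibition reference.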

[6] = NCI Yeast Anticancer Drug Screen. Data for the mlh1 rad18 strain (AID 175); settings: S. cerevisiae mlh1 rad18 strain growth inhibition, hits give high values; at 50.0 µM unless noted
Outline: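 Compound-treated yeast growth, normalised to vehicle controls. Strain bears defined DNA repair mutations.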

Measured: growth inhibition

Cc1cc2cc3c(=O)[nH]c(=O)[nH]c3nc2cc1C
inactive: [1] -11.7% | [2] 1.65% | [3] -19% | [4] -8.6% | [5] -27.2% | [6] -0.05%

COc1ccc2c(c1)CCN1CCCc3ccccc3C21 (stereo unspecified)
inactive: [1] 22.4% | [2] 2.75% | [3] 6.3% | [4] 25.8% | [5] 14.8% | [6] -5.75%

Cc1ccc(C(=O)O)c(/C=C2\Cc3cc(C)cc(C)c3C2=O)c1
inactive: [1] 21.1% | [2] 14.8% | [3] 24.6% | [4] 16.6% | [5] 9.85% | [6] 29.7%

CCCC(=O)CC(=O)Nc1ccccc1
inactive: [1] 2.9% | [2] -6.3% | [3] -14.9% | [4] -23.9% | [5] -17.6% | [6] 11.2%

CCCCC(CC)C(O)P(=O)(O)O (stereo unspecified)
inactive: [1] -9.2% | [2] -15.1% | [3] -9.75% | [4] -14.3% | [5] 2.8% | [6] 0.45%

COC(=O)[C@H]1C2CC[C@@H]3C45C[C@@H](c6ccoc6)O[C@@H]4O[C@@H](O2)C31CCC5C (stereo partly specified)
inactive: [1] 14.5% | [2] -18.4% | [3] 6.35% | [4] 5% | [5] -30.1% | [6] 14.9%

O=CC(CO)C(C=O)n1ncc2ccccc21 (stereo unspecified)
inactive: [1] 30.2% | [2] 7.7% | [3] 28.3% | [4] 9.55% | [5] 13.3% | [6] 30.8%

NC(=O)CSc1c2cc(O)ccc2nc2ccc(O)cc12
inactive: [1] -17.8% | [2] -6.95% | [3] -12.6% | [4] 37.5% | [5] -19.4% | [6] 26.7%

CCCCOC(=O)C(O)Cc1ccoc1 (stereo unspecified)
inactive: [1] 5.25% | [2] -33.9% | [3] -17.9% | [4] 12.9% | [5] -14.4% | [6] -14.4%

O=C(OC(C1COCO1)C(O)C1COCO1)c1ccccc1 (stereo unspecified)
inactive: [1] 5.65% | [2] -8.85% | [3] 9.05% | [4] -1.85% | [5] 28.4% | [6] 17.4%

O=C(O)C1(F)CC1(c1ccccc1)c1ccccc1 (stereo unspecified)
inactive: [1] -4.7% | [2] 9.7% | [3] 14.5% | [4] -38.2% | [5] 5.6% | [6] -7.8%

CCN(CC)C(=S)SCC(=O)Nc1nc2c(s1)CCCC2
inactive: [1] -9.25% | [2] -1.25% | [3] -34.2% | [4] 3.75% | [5] 11.3% | [6] 6.9%

CCC1(C)OCCO1
inactive: [1] 0.5% | [2] -13.5% | [3] -12.1% | [4] -29.9% | [5] 1.05% | [6] 2.2%

C[C@@]1([N+](=O)[O-])CC2CCC1C2 (stereo partly specified)
inactive: [1] -3.9% | [2] -12.5% | [3] -16.4% | [4] -6.45% | [5] 2.55% | [6] -9.55%

CCCC(=O)NC1CCc2cc(OC)c(OC)c(OC)c2-c2ccc(OC)c(=O)cc21 (stereo unspecified)
inactive: [1] 27.4% | [2] -40.5% | [3] 23.1% | [4] -0.9% | [5] 3.45% | [6] 3.2%

O=c1cc2ccc(Cl)cc2n[nH]1
inactive: [1] 8.1% | [2] 2.7% | [3] 2.05% | [4] -33.4% | [5] -14.3% | [6] 4.5%

c1ccc(C(=NN=C(c2ccccc2)c2ccccc2)c2ccccc2)cc1
inactive: [1] 17.9% | [2] 23.9% | [3] 8.4% | [4] 30.5% | [5] 1.25% | [6] 6.25%

CCOC(=O)/N=N/C(C)(C)OC(C)=O
inactive: [1] -10.5% | [2] 9.25% | [3] -8.1% | [4] -39.7% | [5] -20.4% | [6] -21.1%

CCOc1ccc(F)cc1
inactive: [1] 10.7% | [2] -13.5% | [3] 16.5% | [4] 22.6% | [5] 6.3% | [6] 25.9%

COc1ccc(/C=N/N=C(/C(=O)c2ccc(OC)cc2)c2ccc(OC)cc2)cc1
inactive: [1] 32.6% | [2] 0.3% | [3] 11.8% | [4] 3.2% | [5] 2.2% | [6] 6.8%

O=C(Cl)C(=O)c1c[nH]c2ccccc12
inactive: [1] 6.2% | [2] -1.95% | [3] -3% | [4] 1.65% | [5] -33.6% | [6] -12.5%

O=C(O)c1ccc(P(=O)(O)O)cc1[N+](=O)[O-]
inactive: [1] 26.4% | [2] 9.65% | [3] -9.45% | [4] 1.75% | [5] 4.25% | [6] -7%

Nc1[nH]c(=O)[nH]c(=O)c1[N+](=O)[O-]
inactive: [1] 5.4% | [2] -6.8% | [3] -7.1% | [4] -8.5% | [5] -9.35% | [6] -3.15%

CC(=O)OC[C@H](O)[C@@]1(O)CC[C@H]2[C@@H]3CCC4=CC(=O)C=C[C@]4(C)[C@H]3[C@@H](O)C[C@@]21C
inactive: [1] 33.2% | [2] 14.9% | [3] 23.9% | [4] 1.15% | [5] 41.6% | [6] 27%

CCN(CC)CCC(=O)c1ccc(Cl)cc1
inactive: [1] 19.6% | [2] 21.4% | [3] 14.1% | [4] 10.3% | [5] 1.05% | [6] 17.4%

[S-]c1n[n+](-c2ccccc2)cs1
inactive: [1] 2.95% | [2] 2.1% | [3] 0.15% | [4] -5.25% | [5] -23% | [6] 3.1%

O=c1[nH]nc(-c2ccccc2)nc1/C(=N\Nc1ccccc1)c1ccccc1
inactive: [1] 15.5% | [2] -12.3% | [3] 1.05% | [4] 0.85% | [5] 12.5% | [6] 14.7%

CSc1ccc(C(C)=O)cc1
inactive: [1] 13.6% | [2] 5.9% | [3] 5.95% | [4] 4.6% | [5] 1.55% | [6] 3%

Cn1ccnc1C(O)(c1nccn1C)c1nccn1C
inactive: [1] -5.75% | [2] -2.55% | [3] 2.15% | [4] 19.1% | [5] -8.35% | [6] 16.2%

CCC12CCCNC1c1c(n(C)c3ccccc13)C(C(=O)OC)C2 (stereo unspecified)
inactive: [1] 36.9% | [2] -2.9% | [3] 25% | [4] 25.6% | [5] -9.05% | [6] -20.7%

CCOC(=O)C(CC(C)C)NC(=O)c1c2nc3c(C(=O)NC(CC(C)C)C(=O)OCC)cc(NC(C)=O)c(C)c3oc-2c(C)c(=O)c1N (stereo unspecified)
inactive: [1] 8.4% | [2] 34.5% | [3] 34.6% | [4] -4.95% | [5] -6.5% | [6] 48.8%

CNc1ccc(C=C2C=CC=C2)cc1
inactive: [1] 41.2% | [2] 1.7% | [3] 48.7% | [4] 5.2% | [5] 7.4% | [6] 55.7%

Nc1cc(Nc2ccccc2)nc(=O)[nH]1
inactive: [1] -3.1% | [2] -0.55% | [3] -4.85% | [4] -75.2% | [5] -7.1% | [6] 5.2%

CC(=C/c1ccccc1)/C=C1/NC(=S)NC1=O
inactive: [1] -25.6% | [2] -41.9% | [3] -16.4% | [4] -2.7% | [5] -23.4% | [6] -21.4%

O=C1CSC(c2ccc(O)cc2)N1c1nncs1 (stereo unspecified)
inactive: [1] 0.4% | [2] -0.75% | [3] 16.8% | [4] -0.55% | [5] 5.6% | [6] 11.9%

OCC(O)Cc1ccccc1 (stereo unspecified)
inactive: [1] -7% | [2] -12.8% | [3] 3.2% | [4] -13.1% | [5] -1.8% | [6] 5.05%

O=C1OCCOCCOCCOCCOCCOC(=O)c2cccc1n2
inactive: [1] 18.1% | [2] 12.2% | [3] 20.4% | [4] 18.1% | [5] 12.5% | [6] 16.1%

COc1ccc2c3c([nH]c2c1N)C(C)NCC3 (stereo unspecified)
inactive: [1] -11.4% | [2] -18.9% | [3] 4.2% | [4] 13.3% | [5] -18.3% | [6] 0.4%

CC1C(=O)N(c2ccccc2)NC12CCCc1ccccc12 (stereo unspecified)
inactive: [1] -15.2% | [2] -7.3% | [3] -34.8% | [4] 16.6% | [5] 25.1% | [6] 27.6%

CCOC(=O)COc1ccc(OC)c2c1C(=O)CCC2
inactive: [1] 21.1% | [2] 16.7% | [3] 6.15% | [4] 29.2% | [5] 10% | [6] 15%

O=S1(=O)CCC12CC1c3ccccc3C2c2ccccc21 (stereo unspecified)
inactive: [1] -6.1% | [2] -6.05% | [3] -11.6% | [4] -2.85% | [5] -11.1% | [6] -6.85%
